# Results taken from publication PMC5540273 (PLoS ONE, 2017).
# What was measured:
# Details in all cases: concentration: 1 μM, replicates: in singlicate; n = 1
# [1] = test system: AKT3
# [2] = test system: ALK
# [3] = test system: T1, AMPK-alpha1
# T1 construct: gene PRKAA1
# [4] = test system: T2, AMPK-alpha2
# T2 construct: gene PRKAA2
# [5] = test system: ANKK1
# [6] = test system: T3, ARK5
# T3 construct: gene NUAK1
# [7] = test system: T4, ASK1
# T4 construct: gene MAP3K5
# [8] = test system: T5, ASK2
# T5 construct: gene MAP3K6
# [9] = test system: AURKA
# [10] = test system: AURKB
# [11] = test system: AURKC
# [12] = test system: AXL
# [13] = test system: T6, BIKE
# T6 construct: gene BMP2K
# [14] = test system: BLK
# [15] = test system: BMPR1A
# [16] = test system: BMPR1B
# [17] = test system: BMPR2
# [18] = test system: BMX
# [19] = test system: BRAF
# [20] = test system: T7, BRK
# T7 construct: gene PTK6
# 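Also: KINOMEscan kinase panel screen.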
SMILES,%Inh [1],%Inh [2],%Inh [3],%Inh [4],%Inh [5],%Inh [6],%Inh [7],%Inh [8],%Inh [9],%Inh [10],%Inh [11],%Inh [12],%Inh [13],%Inh [14],%Inh [15],%Inh [16],%Inh [17],%Inh [18],%Inh [19],%Inh [20]
CCn1c(-c2ccncc2)nc2cnccc21 [SB-735216],0%,6%,0%,5%,21%,8%,0%,20%,7%,29%,0%,24%,8%,0%,4%,0%,24%,17%,19%,3%
COC(=O)c1cccc(NC(=O)NCCNc2ccnc(Nc3ccc(F)cc3)n2)c1 [GSK1379883],0%,32%,0%,18%,1%,0%,0%,0%,21%,0%,32%,5%,22%,0%,0%,0%,0%,21%,0%,24%
Nc1n[nH]c2nnc(-c3ccccc3)cc12 [SB-517389],0%,29%,0%,16%,0%,1%,61%,0%,13%,32%,0%,0%,0%,0%,4%,0%,0%,0%,0%,20%
Clc1cccc(-c2nc(Nc3ccncc3)c3ccccc3n2)c1 [GW873004],1%,33%,30%,9%,0%,0%,13%,0%,0%,17%,10%,0%,10%,19%,21%,4%,10%,43%,0%,24%
FC(F)(F)c1cc(Nc2nccc(-c3c(-c4ccc(Cl)cc4)nn4ncccc34)n2)ccc1Cl [GW829351],0%,8%,0%,0%,0%,0%,0%,0%,5%,0%,0%,0%,0%,0%,0%,0%,4%,0%,0%,0%
CS(=O)(=O)CCNCc1ccc(-c2ccc3ncnc(Nc4ccc(OCc5ccccc5)c(Cl)c4)c3c2)o1.Cl [GW574783],27%,18%,9%,24%,0%,18%,0%,0%,0%,4%,2%,42%,19%,49%,0%,0%,0%,19%,9%,0%
Nc1nccc2scc(-c3ccc4c(c3)CCN4C(=O)Cc3cc(F)ccc3F)c12 [GSK2587663],0%,8%,0%,11%,1%,0%,6%,13%,0%,8%,35%,41%,10%,54%,0%,0%,0%,23%,3%,32%
Cl.Fc1ccccc1COc1ccc(Nc2ncnc3ccc(-c4nnc(C(F)(F)F)o4)cc23)cc1Cl [GW424170],0%,0%,0%,0%,0%,0%,0%,0%,13%,0%,0%,0%,9%,21%,0%,0%,5%,1%,0%,6%
COC(=O)c1c(-c2ccccc2)c2cc(Cl)ccc2c(=O)n1Cc1ccc(S(C)(=O)=O)cc1,0%,8%,7%,0%,0%,19%,6%,6%,4%,12%,0%,0%,0%,0%,0%,5%,0%,17%,65%,7%
Cn1ccc2ncnc(Oc3ccc(NC(=O)Nc4cccnc4)c(Cl)c3)c21,0%,0%,4%,9%,0%,3%,5%,0%,18%,47%,0%,7%,0%,8%,0%,0%,7%,0%,0%,0%
Cc1cc(N2CCC(NS(=O)(=O)c3ccc(F)cc3)CC2)nc(Nc2cccc(C#N)c2)n1.O=C(O)C(F)(F)F [GSK1653537],0%,7%,0%,20%,3%,15%,0%,3%,0%,0%,18%,7%,21%,25%,0%,0%,0%,14%,0%,21%
O=C(Nc1ccccc1)Nc1ccc(Oc2ccc3nccn3n2)cc1,10%,0%,25%,0%,0%,0%,8%,0%,0%,68%,16%,0%,0%,13%,18%,6%,0%,8%,0%,0%
Cn1cc(-c2ccc3c(c2)CCN3C(=O)Cc2cccc(C(F)(F)F)c2)c2c(N)ncnc21 [GSK2606414],53%,1%,0%,13%,16%,13%,0%,10%,30%,32%,29%,41%,26%,36%,0%,0%,0%,2%,12%,3%
Cc1cccc(-c2nc(Nc3ccc4[nH]nnc4c3)c3ccccc3n2)n1 [GW867587],0%,2%,0%,0%,0%,0%,0%,0%,0%,0%,0%,0%,0%,3%,0%,0%,8%,0%,0%,0%
COc1cc2ncnc(Nc3ccc(OCc4ccccc4Br)c(Cl)c3)c2cc1OC.Cl [GI261590],0%,39%,11%,0%,0%,3%,10%,0%,1%,35%,42%,19%,5%,49%,0%,0%,15%,4%,7%,66%
Cl.Cn1ccc(-c2cccc(Nc3ccnc4cc(-c5nccs5)ccc34)c2)n1 [GW525701],0%,28%,0%,14%,8%,0%,9%,0%,0%,28%,0%,0%,0%,15%,0%,0%,16%,0%,0%,5%
CNc1nccc(-c2c(-c3ccc(F)cc3)ncn2CCCN2CCOCC2)n1 [SB-222516],14%,12%,0%,9%,39%,0%,9%,12%,0%,11%,21%,14%,0%,17%,13%,0%,30%,3%,6%,0%
Cl.O=S(=O)(c1cccc(F)c1)c1ccc(Nc2ncnc3cc(Br)sc23)cc1Cl [GSK306886],0%,14%,0%,0%,3%,10%,8%,0%,30%,0%,0%,0%,0%,10%,0%,0%,0%,15%,0%,0%
O=C(NCCCN1CCCC1=O)c1cnc(NCc2cc(Cl)ccc2Cl)nc1NC1CCNCC1,0%,21%,18%,17%,0%,0%,0%,0%,0%,0%,0%,41%,4%,0%,6%,0%,0%,0%,39%,0%
CC(=O)Nc1n[nH]c2ncc(-c3ccccc3)cc12 [SB-548492],5%,0%,10%,1%,20%,0%,20%,23%,16%,17%,32%,21%,7%,28%,30%,21%,47%,13%,0%,0%
CC(C)(C)OC(=O)NC1CCCN(c2cc(-c3ccc4c(N)n[nH]c4c3)nc(N)n2)C1 (stereo not drawn) [GSK2286096],0%,36%,0%,0%,7%,19%,0%,0%,52%,66%,53%,5%,10%,0%,0%,0%,0%,8%,16%,13%
